From the supplement of paper PMC6555819

Legend:
Experiment in all cases: PBM binding z-score (relative to random genomic background probes); higher = stronger binding; sequences stand for … in GC…GCGATTGACAGCGTAGAATGAAGG
[1] = test system: RARb homodimer (NR concentration 270 nM)
Outline: (§1)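 Random background probes are the reference for binding z-scores. These scores derive from regression-normalized fluorescence on custom Agilent 4×180K protein-binding microarrays incubated 1 h with ligand-free nuclear receptor dimers. Binding was detected with antibodies against each partner (one per run).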

[2] = test system: RARg:RXRa (NR concentration 270 nM, RXRa partner concentration 90 nM)
Outline: as §1

[3] = test system: RARg homodimer (NR concentration 270 nM)
Outline: as §1

[4] = test system: RXRa DBDmut IVT, anti-RXR (DBD mutation: RXRa K156A/R161A, NR concentration 90 nM)
Outline: as §1

[5] = test system: RXRa homodimer (NR concentration 180 nM)
Outline: as §1

[6] = test system: THRa:RXRa (NR concentration 90 nM, RXRa partner concentration 90 nM)
Outline: as §1

[7] = test system: THRa homodimer (NR concentration 90 nM)
Outline: as §1

[8] = test system: VDR homodimer (NR concentration 270 nM)
Outline: as §1

Sequence	PBM binding z-score [1]	PBM binding z-score [2]	PBM binding z-score [3]	PBM binding z-score [4]	PBM binding z-score [5]	PBM binding z-score [6]	PBM binding z-score [7]	PBM binding z-score [8]
GGAACGAGGGCAGGTTGATAGCAGAGTTTGATGG	1.3	0.763	1.26	0.971	0.496	0.552	0.392	1.16
ATCTCTAGGTGACCAAGTTCAGTGAATGCCGAAC	1.77	1.24	1.38	0.521	0.867	1.5	0.429	2.22
CGCACTAGGTCAGAACAGGACAGTGAAGGATGAT	2.18	2.44	3.31	0.675	1.34	3.71	0.508	-0.275
ACTCGGAGGACAAAGGTCAGAGGTACGCCAGTGA	4.58	5.98	5.03	0.647	5.39	3.49	0.633	1.68
CATACAGGGTCAGCTAAGCCAGAGTAGGGACGGC	2.87	4.23	4.37	1.77	4.2	3	0.863	1.04
TCTAGTAGGTTAGGGGCATTCAGAATGGCGTCGA	1.31	0.656	0.586	1.42	0.98	1.03	0.797	1.39
CCTACTGGGCCATCAGGTCACTGATATCAACGTT	2.82	2.28	2.5	-0.0787	1.54	3.34	3.44	0.813
AGAACGAGGGCAATTAGTTGATAGCACGGGTGGC	1.14	1.37	1.89	2.01	0.935	0.962	-0.172	1.41
CAAACTAGGTCACCGGAAGGGCAAAGTCCGCATG	4.57	6.48	5.56	1.21	3.68	3.42	1.7	1.33
TCTAGCAGGCCAGAGGGTCACTGAAGAGGTACGG	2.72	2.74	1.97	-0.0936	2.63	1.7	-0.233	0.299
CGAACTAGGTCAGAACAGGCCAGTGAAGGATGAT	2.09	2.58	2.86	0.213	1.28	2.53	-0.201	-0.281
GGAACGAGGGCATTCGAATTGATAGCATGGCGAT	0.601	1.21	1.55	3.14	0.908	0.827	-0.231	1.99
ACTATTATTTGACTTAGGGCAACCGATACGACGC	1.2	1.18	1.35	1.24	0.818	1.18	1.52	1.41
CAAACTAGGTCATAGGTCAAAGTCGAGCCAACCA	4.27	6.56	5.38	2.31	7.49	4.11	1.44	1.92
TCATATAGGTAAATGCGAGGTGAAAGTCCGATCT	1.05	0.929	0.538	1.89	1.18	2.78	1.54	0.605
GCGACTGGGGCACAGCAGGTTACCATAAGGTTGG	1.23	0.566	0.841	-0.647	0.331	2.47	-0.0588	-0.59
CCGACTGGGGCATAAGGTTACCATAAGCCAGCCC	1.69	1.62	1.17	-0.574	1.13	2.01	1.13	-0.0146
TCTCGGAAGACACGAAGGTCAGAGCTTTCCAGAG	3.02	1.39	1.67	0.484	1.61	1.09	-0.118	0.195
TTACCAAGGTGAAGGCCGTTGATCCCTCTGTAGA	0.648	0.161	0.236	-0.411	0.286	1.57	0.252	-0.421
CCTATTAGTTGACCATAAGGCCAACCGAAGCTCG	1.68	0.941	0.942	0.893	0.779	2	1.89	1.06
ACTCAAAGTTCATCTAGGTAACGTAAGATATGCT	4.25	5.51	6.3	4.87	4.62	3.37	0.619	5.89
CGAACTAGGTCAAGGAGAGTGAATCTCCGCACGC	2.9	3.91	4.76	1.44	2.85	2.28	0.799	-0.00315
GCTTACGGGTCAAAGGTTATCGCATGAATAGAAT	3.45	7.02	5.01	2.6	9.64	3.98	0.155	1.59
ATCGAAAGGTCTAGGTGAGTATAGAGAAAGGGAA	1.12	1.23	1.3	0.133	0.532	0.835	0.338	-0.115
TCGAGTAGGTTACCAATGCGGCATTCAGCTTTCT	-0.23	0.0889	0.12	0.365	0.498	-0.131	-0.859	-0.937
AGAACGAGGGCAATGAGTTGATAGCACGGGTGGC	0.844	0.952	1.54	1.78	0.91	0.824	-0.00899	2.26
GCATATAGGTAATACAAGGTGAAAGTACGATTGT	0.886	0.699	0.793	0.0522	0.99	4.29	0.806	0.163
GCAGAAAGGTGAAACGCAGGTAACTCAGGGTGGC	1.55	3.22	1.84	0.00146	2.31	2.25	-0.396	-0.808
